# PubChem BioAssay (NCATS)
# Inconclusive results are not listed. The source made the active and inactive calls. Unless noted, calls come from the whole dose curve; as a rule, active = well fitted inhibition curve with a large enough effect; inconclusive = small, poorly fitted or top-dose-only effect; inactive = flat fitted curve, though single readings scatter.
# Legend:
# [1] = qHTS drug screen for cell cycle checkpoint inhibitors in PARPi-resistant BRCA-mutant ovarian cancer cell lines. (AID 1963452; calls by dose curve); details: PEO1/OlaR viability, CellTiter-Glo luminescence, 96 h, stronger effect = lower value
# Procedure, shortened: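 PEO1, PEO4 and PEO1/OlaR ovarian cancer cells, 600 per well, exposed 96 h at 37C to a dilution series. Viability read by CellTiter-Glo luminescence, normalized to DMSO and empty wells; activity summarized as Z-AUC.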
# [2] = qHTS for identification of novel therapeutic agents for treatment of microphthalmiaassociated transcription factor (MiT) renal cell carcinoma (RCC) (AID 1963991); details: CellTiter-Glo, 48 h, stronger effect = lower value
# Procedure, shortened: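 Three TFE3-fusion RCC cell lines (UOK109, UOK124, UOK145), 500 cells/well, were exposed to the 1912-compound MIPE 4.0 library for 48 hours at 37 C. Viability was read by CellTiter-Glo luminescence, normalised to DMSO (100%) and empty wells (0%), with 11-concentration curve fits.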
# [3] = qHTS profiling for inhibitors of Plasmodium falciparum proliferation (AID 504749); note: nearly all actives have a fitted effect of over 60% in size; note: potency is the fitted concentration of half-maximal effect;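 for activity, negative = inhibition: 0% = DMSO vehicle and full inhibition = artemisinin control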; details: P. falciparum in erythrocytes, SYBR Green DNA, 72 h
# Procedure, shortened: (§1)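 Readout was DNA-dye fluorescence from lysed cultures, ex 485/em 535 nm. Parasitized red cells had grown 72 h with compound; data scaled between 0.29 uM artemisinin and DMSO wells and corrected using vehicle-only plates.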
# 3D7 = assay: as above; details: P. falciparum in erythrocytes, SYBR Green DNA, 72 h; series mostly up to 28.7 µM
# Procedure, shortened: as §1
# AA1029 = assay: as above; details: P. falciparum in erythrocytes, SYBR Green DNA, 72 h; series mostly up to 28.7 µM
# Procedure, shortened: as §1
# AS120 = assay: as above; details: P. falciparum in erythrocytes, SYBR Green DNA, 72 h; series mostly up to 28.7 µM
# Procedure, shortened: as §1
# 7G8 = assay: as above; details: P. falciparum in erythrocytes, SYBR Green DNA, 72 h; series mostly up to 28.7 µM
# Procedure, shortened: as §1
# [4] = measured here: PEO1 parental Z-AUC
# [5] = TFE3-RCC UOK109 viability, measured here: UOK109 Z-AUC
# [6] = TFE3-RCC viability, measured here: UOK124 Z-AUC
# [7] = TFE3-RCC viability, measured here: UOK145 Z-AUC
# [8] = at 28.7 µM (top of the series), parasite line A
# [9] = at 28.7 µM (top of the series), parasite line B
SMILES,Z-AUC [1],"Z-AUC [1, 4]",Z-AUC ([1]; measured here: PEO4 Z-AUC),"z-score [2, 5]","z-score [2, 6]","z-score [2, 7]","activity, negative = inhibition [3, 8]","activity, negative = inhibition [3, 9]",Potency (3D7),Potency (AA1029),Potency (AS120),Potency (7G8),Potency ([3]; parasite line B),Potency ([3]; parasite line A),"activity, negative = inhibition ([3]; at 12.8 µM (top of the series), parasite line A)","activity, negative = inhibition ([3]; at 12.8 µM (top of the series), parasite line B)"
COCCCOc1ccnc(CS(=O)c2nc3ccccc3[nH]2)c1C (stereo not drawn),-0.249 (inactive),-0.578,-0.176,0.673,0.741,0.739,-29% (inactive),-20.3% (inactive),inactive,inactive,inactive,,,,,
Cc1ccc(C)c(OCCCC(C)(C)C(=O)O)c1,1.52 (inactive),1.37,1.5,,,,19.7% (inactive),9.1% (inactive),inactive,inactive,inactive,inactive,,,,
O=C(NC(Cc1cc(=O)[nH]c2ccccc12)C(=O)O)c1ccc(Cl)cc1 (stereo not drawn),-0.00865 (inactive),0.872,1.04,,,,1.94% (inactive),-14.9% (inactive),inactive,inactive,inactive,inactive,,,,
O=C(O)c1cccc(-c2noc(-c3ccccc3F)n2)c1,0.225 (inactive),0.852,1.3,,,,-1.01% (inactive),10.4% (inactive),inactive,inactive,inactive,inactive,,,,
O=C(O)c1cn(-c2ccc(F)cc2)c2cc(N3CCNCC3)c(F)cc2c1=O,0.692 (inactive),0.709,0.947,0.863,0.568,0.628,-18.3% (inactive),-17.6% (inactive),inactive,,inactive,,,,,
Cc1ccc(NC(=O)c2ccc(CN3CCN(C)CC3)cc2)cc1Nc1nccc(-c2cccnc2)n1,-0.776 (inactive),-0.808,-0.886,,,,,,,11.2 µM (active),8.91 µM (active),7.94 µM (active),11.2 µM (active),,,
CCc1nc(N)nc(N)c1-c1ccc(Cl)cc1,-0.192 (inactive),-0.422,-0.843,,,,,,0.0794 µM (active),inactive,,10 µM (active),3.16 µM (active),0.0501 µM (active),,
CN(C)c1ccc2nc3ccc(=[N+](C)C)cc-3sc2c1,-0.652 (inactive),-0.738,-0.606,,,,,,0.0398 µM (active),0.0794 µM (active),0.0631 µM (active),0.0028 µM (active),0.0631 µM (active),0.0447 µM (active),,
O=C1c2ccccc2-c2n[nH]c3cccc1c23,0.0207 (inactive),-0.118,0.208,,,,-18.5% (inactive),-1.75% (inactive),inactive,inactive,inactive,,,,,
Cc1c(C(=O)NN2CCCCC2)nn(-c2ccc(Cl)cc2Cl)c1-c1ccc(Cl)cc1,-1.52 (inactive),-0.747,-0.695,,,,,,,,12.6 µM (active),12.6 µM (active),11.2 µM (active),,,
CN(C)C(=O)COC(=O)Cc1ccc(OC(=O)c2ccc(N=C(N)N)cc2)cc1,-0.267 (inactive),-0.623,-0.684,,,,-4.03% (inactive),4.45% (inactive),inactive,inactive,inactive,inactive,,,,
CN1CCC(=C2c3ccccc3CCc3sccc32)CC1,-0.614 (inactive),-1.2,-0.893,,,,-27.4% (inactive),-20.6% (inactive),inactive,6.31 µM (active),,11.2 µM (active),,,,
CC1(C)NC(=O)N(c2ccc([N+](=O)[O-])c(C(F)(F)F)c2)C1=O,1.11 (inactive),0.722,0.784,,,,-1.6% (inactive),7.49% (inactive),inactive,inactive,inactive,inactive,,,,
COC1=C(OC)C(=O)C(CCCCCCCCCCO)=C(C)C1=O,-0.864 (inactive),-1.14,-0.303,,,,-28.8% (inactive),-11.7% (inactive),,inactive,inactive,,,,,
N=C(N)c1ccc2cc(OC(=O)c3ccc(N=C(N)N)cc3)ccc2c1,0.0758 (inactive),0.542,0.795,0.107,-0.0134,0.0541,,,,,,11.2 µM (active),,,,
Cc1c(OCC(F)(F)F)ccnc1CS(=O)c1nc2ccccc2[nH]1 (stereo not drawn),1.49 (inactive),0.689,0.798,0.51,0.775,0.275,-19.3% (inactive),-5.11% (inactive),inactive,inactive,inactive,,,,,
CCCc1cc(=O)[nH]c(=S)[nH]1,-0.283 (inactive),-0.244,0.119,,,,3.45% (inactive),5.92% (inactive),inactive,inactive,inactive,inactive,,,,
Oc1ccc(OCc2ccccc2)cc1,0.481 (inactive),0.491,0.0323,1.11,0.685,1.26,,,,inactive,inactive,inactive,,,-21.7% (inactive),-19.8% (inactive)
c1ccc2[nH]c(-c3cscn3)nc2c1,-1.4 (inactive),-0.204,0.0577,-0.345,0.601,-0.852,,-25.8% (inactive),inactive,inactive,inactive,inactive,,,,
